Reference: publication PMC11006913

molecular target: PRRX1 (Homo sapiens, UniProt P54821 80-166, F113S); assay: PBM; 200 nM protein, PBS; details: dsDNA, one strand shown
Sequence (P54821 80-166 F113S): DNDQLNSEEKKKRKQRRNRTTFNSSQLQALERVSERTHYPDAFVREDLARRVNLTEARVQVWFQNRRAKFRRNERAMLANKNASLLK

Sequence | binding signal
CCAACACC | 9.31 upbm affinity estimate (log intensity, higher = more binding, comparable within an allelic series)
GACGTTGC | 9.46 upbm affinity estimate (log intensity, higher = more binding, comparable within an allelic series)
AGATATTA | 10.4 upbm affinity estimate (log intensity, higher = more binding, comparable within an allelic series)
GGACAACC | 9.36 upbm affinity estimate (log intensity, higher = more binding, comparable within an allelic series)
ACAGTCGG | 9.61 upbm affinity estimate (log intensity, higher = more binding, comparable within an allelic series)
CCAAGCTC | 9.29 upbm affinity estimate (log intensity, higher = more binding, comparable within an allelic series)
GAACAGCC | 9.48 upbm affinity estimate (log intensity, higher = more binding, comparable within an allelic series)
GTGTTAAC | 10.1 upbm affinity estimate (log intensity, higher = more binding, comparable within an allelic series)
CCAGGGAG | 9.19 upbm affinity estimate (log intensity, higher = more binding, comparable within an allelic series)
CCCAGGGA | 9.4 upbm affinity estimate (log intensity, higher = more binding, comparable within an allelic series)
CCATGACG | 9.32 upbm affinity estimate (log intensity, higher = more binding, comparable within an allelic series)
TCGTAACA | 10.2 upbm affinity estimate (log intensity, higher = more binding, comparable within an allelic series)
CCCGTACG | 9.21 upbm affinity estimate (log intensity, higher = more binding, comparable within an allelic series)
ACTTTATG | 10 upbm affinity estimate (log intensity, higher = more binding, comparable within an allelic series)
CCGAACCC | 9.23 upbm affinity estimate (log intensity, higher = more binding, comparable within an allelic series)
AATCATCC | 10.3 upbm affinity estimate (log intensity, higher = more binding, comparable within an allelic series)
CTTCATTA | 10.5 upbm affinity estimate (log intensity, higher = more binding, comparable within an allelic series)
GCTCCAGA | 9.35 upbm affinity estimate (log intensity, higher = more binding, comparable within an allelic series)
CGGAGCGC | 9.18 upbm affinity estimate (log intensity, higher = more binding, comparable within an allelic series)
AGCACCCT | 9.32 upbm affinity estimate (log intensity, higher = more binding, comparable within an allelic series)

Sequence | binding signal
CCAGAGTC | 9.5 upbm affinity estimate (log intensity, higher = more binding, comparable within an allelic series)
CCTGGAAC | 9.61 upbm affinity estimate (log intensity, higher = more binding, comparable within an allelic series)
CTGATGAA | 10 upbm affinity estimate (log intensity, higher = more binding, comparable within an allelic series)
AATTCAGG | 9.89 upbm affinity estimate (log intensity, higher = more binding, comparable within an allelic series)
AACCAATT | 10.4 upbm affinity estimate (log intensity, higher = more binding, comparable within an allelic series)
ACGTCGCC | 9.31 upbm affinity estimate (log intensity, higher = more binding, comparable within an allelic series)
CGCTCCAC | 9.44 upbm affinity estimate (log intensity, higher = more binding, comparable within an allelic series)
CAATTCCC | 9.81 upbm affinity estimate (log intensity, higher = more binding, comparable within an allelic series)
GCCAGCAC | 9.45 upbm affinity estimate (log intensity, higher = more binding, comparable within an allelic series)
AATAGGGT | 10.2 upbm affinity estimate (log intensity, higher = more binding, comparable within an allelic series)
GCAAGGCC | 9.45 upbm affinity estimate (log intensity, higher = more binding, comparable within an allelic series)
AGCCTTTC | 9.3 upbm affinity estimate (log intensity, higher = more binding, comparable within an allelic series)
CAAATGAG | 10.1 upbm affinity estimate (log intensity, higher = more binding, comparable within an allelic series)
CATCGGAC | 9.34 upbm affinity estimate (log intensity, higher = more binding, comparable within an allelic series)
GCGTGCCA | 9.08 upbm affinity estimate (log intensity, higher = more binding, comparable within an allelic series)
CGGACGAC | 9.43 upbm affinity estimate (log intensity, higher = more binding, comparable within an allelic series)
GGCCCTAC | 9.21 upbm affinity estimate (log intensity, higher = more binding, comparable within an allelic series)
AGATCAAT | 10.1 upbm affinity estimate (log intensity, higher = more binding, comparable within an allelic series)
AGGAGAGC | 9.35 upbm affinity estimate (log intensity, higher = more binding, comparable within an allelic series)

molecular target: PRRX1 (Homo sapiens, UniProt P54821 80-166); assay: PBM; 200 nM protein, PBS; details: dsDNA, one strand shown
Sequence (P54821 80-166): as the sequence (P54821 80-166 F113S) above, with S34F counted along it

Sequence | binding signal
CCAACACC | 8.85 upbm affinity estimate (log intensity, higher = more binding, comparable within an allelic series)
GACGTTGC | 9.38 upbm affinity estimate (log intensity, higher = more binding, comparable within an allelic series)
AGATATTA | 12.2 upbm affinity estimate (log intensity, higher = more binding, comparable within an allelic series)
GGACAACC | 9.23 upbm affinity estimate (log intensity, higher = more binding, comparable within an allelic series)
ACAGTCGG | 9.49 upbm affinity estimate (log intensity, higher = more binding, comparable within an allelic series)
CCAAGCTC | 9.43 upbm affinity estimate (log intensity, higher = more binding, comparable within an allelic series)
GAACAGCC | 9.53 upbm affinity estimate (log intensity, higher = more binding, comparable within an allelic series)
GTGTTAAC | 11.8 upbm affinity estimate (log intensity, higher = more binding, comparable within an allelic series)
CCAGGGAG | 8.8 upbm affinity estimate (log intensity, higher = more binding, comparable within an allelic series)
CCCAGGGA | 9.28 upbm affinity estimate (log intensity, higher = more binding, comparable within an allelic series)
CCATGACG | 9.37 upbm affinity estimate (log intensity, higher = more binding, comparable within an allelic series)
TCGTAACA | 11.3 upbm affinity estimate (log intensity, higher = more binding, comparable within an allelic series)
CCCGTACG | 9.33 upbm affinity estimate (log intensity, higher = more binding, comparable within an allelic series)
ACTTTATG | 10.9 upbm affinity estimate (log intensity, higher = more binding, comparable within an allelic series)
CCGAACCC | 9.29 upbm affinity estimate (log intensity, higher = more binding, comparable within an allelic series)
AATCATCC | 12.1 upbm affinity estimate (log intensity, higher = more binding, comparable within an allelic series)
CTTCATTA | 12.8 upbm affinity estimate (log intensity, higher = more binding, comparable within an allelic series)
GCTCCAGA | 9.02 upbm affinity estimate (log intensity, higher = more binding, comparable within an allelic series)
CGGAGCGC | 9.3 upbm affinity estimate (log intensity, higher = more binding, comparable within an allelic series)
AGCACCCT | 9.38 upbm affinity estimate (log intensity, higher = more binding, comparable within an allelic series)

Sequence | binding signal
CCAGAGTC | 9.46 upbm affinity estimate (log intensity, higher = more binding, comparable within an allelic series)
CCTGGAAC | 9.32 upbm affinity estimate (log intensity, higher = more binding, comparable within an allelic series)
CTGATGAA | 11.2 upbm affinity estimate (log intensity, higher = more binding, comparable within an allelic series)
AATTCAGG | 11.3 upbm affinity estimate (log intensity, higher = more binding, comparable within an allelic series)
AACCAATT | 12.6 upbm affinity estimate (log intensity, higher = more binding, comparable within an allelic series)
ACGTCGCC | 9.36 upbm affinity estimate (log intensity, higher = more binding, comparable within an allelic series)
CGCTCCAC | 9.3 upbm affinity estimate (log intensity, higher = more binding, comparable within an allelic series)
CAATTCCC | 11.3 upbm affinity estimate (log intensity, higher = more binding, comparable within an allelic series)
GCCAGCAC | 9.5 upbm affinity estimate (log intensity, higher = more binding, comparable within an allelic series)
AATAGGGT | 11.5 upbm affinity estimate (log intensity, higher = more binding, comparable within an allelic series)
GCAAGGCC | 9.29 upbm affinity estimate (log intensity, higher = more binding, comparable within an allelic series)
AGCCTTTC | 8.88 upbm affinity estimate (log intensity, higher = more binding, comparable within an allelic series)
CAAATGAG | 11.5 upbm affinity estimate (log intensity, higher = more binding, comparable within an allelic series)
CATCGGAC | 9.14 upbm affinity estimate (log intensity, higher = more binding, comparable within an allelic series)
GCGTGCCA | 9.45 upbm affinity estimate (log intensity, higher = more binding, comparable within an allelic series)
CGGACGAC | 9.26 upbm affinity estimate (log intensity, higher = more binding, comparable within an allelic series)
GGCCCTAC | 9.08 upbm affinity estimate (log intensity, higher = more binding, comparable within an allelic series)
AGATCAAT | 11.6 upbm affinity estimate (log intensity, higher = more binding, comparable within an allelic series)
AGGAGAGC | 9.36 upbm affinity estimate (log intensity, higher = more binding, comparable within an allelic series)
